The list is not random: actives were taken first. Their share in the collection is about 3%.
SENP8 block-1: SENP8 protease inhibition. purified SENP8, Z-RLRGG-aminoluciferin cleavage, luminescence. hit rate 1.2% among 330,000. inhibition, % at 10 µM. Q96LD8; in the data active = inhibition above about 50%
C8 TRAIL sens: caspase-8 TRAIL sensitization; hit rate 1% among 360,000; inhibition (viability loss, TRAIL sensitization), % at 10 µM; NB7+C8 cells + TRAIL, ATPlite viability luminescence;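 active = compounds causing at least 50% loss of cell viability in the single-dose screen, relative to plate controls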
SENP8 block-2: inhibitors of human SENP8 protease | Q96LD8 | inhibition, % at 20 µM | hit rate 0.64% among 360,000 | AID 602440 | recombinant SENP8, Nedd8 substrate fluorescence; in the data active = inhibition mostly above about 40%, no sharp cut-off; inactive = mostly below about 27%
SENP7 block: blocks the human protease SENP7. recombinant SENP7, Z-RLRGG-aminoluciferin luminescence, 40 min. inhibition, % at 5 µM. hit rate 1.5% among 330,000;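 active = inhibition above about 50% at the single test dose, limit read from the data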;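 note: plate controls were DMSO with enzyme for no effect and no enzyme buffer wells for full effect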
PPC-1+TRAIL kill: compounds killing PPC-1 cancer cells with TRAIL present (potentiator screen, no TRAIL-free arm). PPC-1 cells + TRAIL, ATPLite viability luminescence. cell killing (% activity), % at 4 µM or 5 µM. AID 1443. hit rate 0.41% among 220,000;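 active = cell killing above 50% in the first pass at 4 µM, then a duplicate retest at 5 µM averaging 50% or more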;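 note: plate controls were cells with TRAIL plus DMSO for no effect and medium-only wells lacking cells for full effect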
SENP6 inh: SENP6 protease inhibition. Q9GZR1. Recombinant SENP6 catalytic domain, aminoluciferin luminescence. inhibition, % at 10 µM. hit rate 1.8% among 330,000;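 active = inhibition above about 50% at the single tested dose, limit read from the data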;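 note: plate controls were DMSO wells with enzyme for no effect and DMSO wells lacking enzyme for full effect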
Target sequence (Q9GZR1 628-1112 limits assumed): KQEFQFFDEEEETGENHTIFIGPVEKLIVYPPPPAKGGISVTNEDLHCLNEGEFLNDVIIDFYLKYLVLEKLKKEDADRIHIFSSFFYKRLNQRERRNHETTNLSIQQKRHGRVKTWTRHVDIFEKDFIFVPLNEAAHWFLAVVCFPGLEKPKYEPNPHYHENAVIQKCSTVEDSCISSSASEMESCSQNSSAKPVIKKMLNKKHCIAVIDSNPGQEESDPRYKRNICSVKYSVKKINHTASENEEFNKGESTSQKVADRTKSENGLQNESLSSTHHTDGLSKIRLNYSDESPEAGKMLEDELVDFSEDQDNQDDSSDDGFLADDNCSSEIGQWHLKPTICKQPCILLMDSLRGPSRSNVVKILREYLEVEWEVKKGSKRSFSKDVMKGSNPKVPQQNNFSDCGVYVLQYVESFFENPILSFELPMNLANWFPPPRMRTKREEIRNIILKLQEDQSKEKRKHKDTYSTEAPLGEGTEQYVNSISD
PPC1 cytotox: PPC-1 cell cytotoxicity; shares compounds with PPC-1+TRAIL kill; PPC-1 viability, ATPlite luminescence, overnight; cytotoxicity, % at 5 µM; hit rate 50% among 1,200; AID 1447;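 active = reconfirmed compounds whose average cytotoxicity reaches 50% or more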;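 note: 0% = DMSO-treated cells and 100% = wells holding medium but no cells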
Starred values were filed as active, the others as inactive; i = inactive; . = not tested or not shown.

SMILES	SENP8 block-1	C8 TRAIL sens	SENP8 block-2	SENP7 block	PPC-1+TRAIL kill	SENP6 inh	PPC1 cytotox
Cn1c2ccc(Cl)cc2c2nc3ccccc3nc21	11	6	-317	-7	6	17	21
Cc1ccc(CSc2nc3ccncc3[nH]2)cc1	6	93*	9	-4	97*	15	97*
COCC(=O)N1CCN(c2nc3ccccc3o2)CC1	-20	1	8	-3	7	-1	.
CCOc1ccc(N/C=C/C(=O)c2ccc(OC)cc2)c([N+](=O)[O-])c1	-9	28	26	-5	18	-13	.
O=C(CN1C(=O)NC(c2ccccc2)(c2ccccc2)C1=O)NCCc1ccc(F)cc1	-2	-10	-1	1	.	-13	.
O=C(CN1C(=O)S/C(=C\C=C\c2ccccc2)C1=O)N1CCOCC1	-3	25	-37	-17	14	-19	.
CN(C)S(=O)(=O)c1cccc(NC(=S)Nc2cccc3cnccc23)c1	.	29	-229	.	37	.	.
Nc1nc2ccccc2cc1C(=O)NCc1ccc(-c2ccccc2)cc1	.	8	-406	.	.	.	.
OCCNCC(O)Cn1ccc2ccccc21 (stereo not given)	0	-1	7	-1	8	0	6
CC(=O)c1ccc(N2CCN(C(=O)c3ccccc3SCC(=O)NCc3ccco3)CC2)c(F)c1	.	2	-296	.	.	.	.
CCCCN(C=O)c1c(CC)nc2ccc(C(=O)N3CCN(S(=O)(=O)CC)CC3)cn12	.	-3	0	.	.	.	.
Nc1ccn(CCCNC2CCN(Cc3ccccc3)CC2)c(=O)n1	.	10	2	.	.	.	.
CCS(=O)(=O)c1nc(S(=O)(=O)c2ccc(Cl)cc2)c(NCCN2CCOCC2)s1	-1	10	1	5	.	11	.
N#Cc1nc(-c2ccco2)oc1N1CCC(C(N)=O)CC1	3	-6	-420	0	-4	-21	-2
O=C(NCCN1CCN(c2ccccc2)CC1)c1cccn2c(=O)c3ccccc3nc12	0	19	-232	-1	-11	-3	.
Cc1ccc2ccccc2c1C(O)c1ncc(-c2cccc(F)c2)[nH]1 (stereo not given)	.	17	-3	.	.	.	.
Cc1nc(CN2CCN(C(=O)NC3(c4ccccc4)CC3)CC2)cs1	2	5	15	4	12	-11	-3
CCCCNC(=S)Nc1ccc(OC)nc1	3	5	12	-3	8	6	.
O=C(NCc1cccnc1)C(=O)C1C(=O)Nc2ccccc21 (stereo not given)	-4	-14	14	-5	22	30	.
Cc1ccc(NC(=O)Nc2cccs2)nc1	-20	8	19	-10	20	-13	.
Cc1cc(=O)n2nc(N3CCCC(C(=O)NCc4ccccc4)C3)sc2n1 (stereo not given)	10	-1	7	-7	.	4	.
COCCOC(=O)C1=C(C)NC(=O)NC1c1cccc2ccccc12 (stereo not given)	-11	-1	6	-13	.	-15	.
Cc1cnc(C(=O)OCc2cc(=O)n3c(C)cccc3n2)cn1	-12	-9	-18	3	.	0	.
Cc1ccc(Sc2ncnc3onc(C)c23)c(C)c1	.	-2	9	.	-1	.	8
Cc1ccc(-c2cc(C(=O)N3CCN(c4ccc(F)cc4)CC3)c3ccccc3n2)o1	-6	11	i	4	33	-14	30
SMILES	SENP8 block-1	C8 TRAIL sens	SENP8 block-2	SENP7 block	PPC-1+TRAIL kill	SENP6 inh	PPC1 cytotox
CCN(C(=O)CSc1nc2nc(C)cc(C)n2n1)C1CCS(=O)(=O)C1 (stereo not given)	-8	0	20	3	21	-4	.
Cc1cccc(-n2cccc2)c1C#N	2	-3	2	4	18	-6	9
O=C(N/N=C/c1cc(Br)ccc1O)c1ccncc1	-2	3	18	6	32	11	.
CCn1c(C)nc2cc(C(=O)NNC(=O)CN(C)S(=O)(=O)c3ccc(NC(C)=O)cc3)ccc21	-4	7	10	12	.	6	.
CCOC(=O)CC(=O)CSc1nc2ccc(C)cc2cc1C#N	0	4	-50	-10	14	13	.
C=CCn1c(SCC(=O)N2CCN(c3ccc(F)cc3)CC2)nnc1-c1ccco1	-12	12	14	11	4	-3	.
CCN(CC)c1ccc(NC(=O)c2ccco2)cc1	0	62*	11	8	58*	-22	61*
O=C(c1ccc(CSc2nc3ccncc3[nH]2)cc1)N1CCCCCC1	8	81*	8	8	81*	-1	83*
Cc1ccc(NC2=C/C(=N\S(=O)(=O)c3cccs3)c3ccccc3C2=O)c(C)c1	92*	96*	116*	81*	52*	76*	54*
CCOc1ccc(NC(=S)Nc2ccc(OCC)cc2)cc1	-10	1	6	-6	5	-13	.
O=C(CN1CCN(Cc2cccc(C(F)(F)F)c2)CC1)NCC(=O)Nc1ccc(F)c(F)c1F	.	10	4	.	.	.	.
Cc1ccc(S(=O)(=O)NCC(=O)NC2CCCCCC2)cc1	-2	-32	-2	-11	8	-5	-3
O=C(CCl)Nc1cc(SCC(O)CO)cc([N+](=O)[O-])c1 (stereo not given)	.	2	-2	.	48	.	50*
COc1ccc(CCn2c(N)c(C(=O)NCc3ccco3)c3nc4ccccc4nc32)cc1	14	-44	-361	19	2	25	.
CCC(C)c1ccc(-c2cc(C(=O)OCC(=O)Nc3cc(C)on3)c3ccccc3n2)cc1 (stereo not given)	-2	83*	i	-6	83*	-7	80*
CN(C)CCCn1c(SCC(=O)N2c3ccccc3Sc3ccccc32)nc2ccccc2c1=O	.	-10	6	.	-11	.	.
O=C1C(=O)c2ccccc2C(O)=C1c1ccccc1F	0	0	12	4	-2	-17	.
COc1cccc(NC(=O)CN2CCC(NC(=O)c3ccccc3C)CC2)c1	.	-14	6	.	.	.	.
Cc1ccc(C(c2ccc(C)c(C)c2)C(O)C2OC(=O)C(O)C2O)cc1C (stereo not given)	.	10	10	.	.	.	.
COc1ccc(N2CCN(Cc3oc(CO)cc(=O)c3O)CC2)cc1	-5	-8	10	-12	5	12	10
Clc1ccc(CSc2nc3ccncc3[nH]2)cc1	-7	92*	11	6	94*	10	93*
Cc1ccc(-c2nc3ccccc3[nH]2)cn1	5	12	-379	43	.	48	.
O=C(CSc1ccc(Cl)cc1)N1CCOCC1	3	-4	17	3	1	-9	5
CCCNC(=O)c1oc2ccc3c(c2c1C)C(=O)CC(C)(C)O3	-11	52*	-107	-3	52*	-10	47
CCOc1ccccc1N1CCN(C(=O)C2c3ccccc3Oc3ccccc32)CC1	-5	14	-5	3	3	-19	-7
CC(=O)N(C)C1=C(N2CCOCC2)C(=O)c2ccccc2C1=O	35	90*	33	31	24	48	27

High-throughput results: PubChem, Sanford-Burnham Center for Chemical Genomics
